# BoNT-F LC inh – BoNT/F light chain protease inhibitors, primary screen, biochemical, flow cytometry, MLPCN library. Multiplex microsphere protease cleavage assay. Botulinum neurotoxin type F light chain protease (Clostridium botulinum). inhibition, % at 10 µM. actives 0.22% (n = 360,000); in the data active means inhibition above about 35%, passing the limit was not always enough; inconclusive means no clear call, values can overlap the other calls; further: plate controls were buffer without enzyme for full effect and enzyme alone for no effect
# BoNT-A LC inh2 – BoNT/A light chain protease inhibitors, primary screen, biochemical, flow cytometry, MLPCN library; multiplex microsphere protease substrate cleavage; actives 0.17% (n = 360,000); Botulinum neurotoxin type A light chain protease (Clostridium botulinum A str. ATCC 3502); inhibition, % at 10 µM; further: plate controls were buffer without enzyme for full effect and enzyme alone for no effect
# MazEF act – activators of E. coli MazEF toxin-antitoxin RNase, primary screen, biochemical, fluorescence, uHTS; FAM/BHQ RNA-DNA oligo cleavage fluorescence, 5 h; activation, % at 20 µM; actives 0.32% (n = 350,000); AID 504720, 2011; in the data active means activation above about 50%
# Target sequence (P0AE70 whole entry, looked up): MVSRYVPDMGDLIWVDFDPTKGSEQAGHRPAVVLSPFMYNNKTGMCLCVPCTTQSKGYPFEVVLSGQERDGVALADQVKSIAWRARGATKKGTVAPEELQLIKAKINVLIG
# Anthrax LF inh2 – Bacillus anthracis LF protease inhibitors, primary screen, biochemical, multiplex microsphere, MLPCN library | multiplex microsphere protease cleavage assay | inhibition, % at 10 µM | actives 0.12% (n = 360,000); further: plate controls were buffer without enzyme for full effect and enzyme alone for no effect
# VHR inh abs – VHR1 phosphatase inhibitors, primary screen, biochemical, absorbance, uHTS; Dual specificity protein phosphatase 3 (Homo sapiens), P51452; recombinant VHR phosphatase, pNPP absorbance; inhibition, % at 13.3 µM; actives 0.52% (n = 290,000); in the data active means inhibition above about 50%
# Target sequence (P51452 whole entry, looked up): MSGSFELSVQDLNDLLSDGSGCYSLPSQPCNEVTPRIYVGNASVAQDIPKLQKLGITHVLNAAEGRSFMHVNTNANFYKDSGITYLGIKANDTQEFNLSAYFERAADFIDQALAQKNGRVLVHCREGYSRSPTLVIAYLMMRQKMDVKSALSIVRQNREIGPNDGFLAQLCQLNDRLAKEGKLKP
# Autofluor counter – flagged as autofluorescent in microsphere protease counterscreen. actives 3.1% (n = 360,000). compound autofluorescence counterscreen, microsphere flow cytometry; stronger effect = higher value. AID 624483. fluorescence intensity (no concentration beside the values); in the data active means fluorescence intensity above about 16000; inconclusive means no clear call, values can overlap the other calls
# Active calls of the source: *; ? = inconclusive; . = not tested or not shown. Most compounds without a hit are left out; they make up all but 4.1% or so of the library. Unless noted, no stated cut-off is given here; in the data, active means inhibition above about 30%; inconclusive means no clear call, values can overlap the other calls; inactive means below that.
SMILES,BoNT-F LC inh,BoNT-A LC inh2,MazEF act,Anthrax LF inh2,VHR inh abs,Autofluor counter
Cc1ccc(NC(=O)Cn2cccc2)cc1,-3,-1,4,-2,14,2698
CCOC(=O)C1CCN(C(=O)CN(c2ccc3c(c2)OCCO3)S(=O)(=O)c2ccccc2)CC1,2,1,1,1,.,5585
COc1ccccc1C(=O)Nc1ccnn1C1CCN(C)CC1,-1,1,8,0,19,5064
Cc1ccc(CNC(=O)CN2C(=O)COc3ccc(C)cc32)cc1,1,1,9,-4,-1,19416*
Cn1c(C(=O)N2CCC(C(=O)N3CCOCC3)CC2)cc2sccc21,11,0,-6,1,53*,5902
COc1ccc(-c2sc3ccc(N4CCOCC4)cc3c2C#CCCO)cc1,-16,0,12,2,.,4276
O=C(NNS(=O)(=O)c1ccccc1[N+](=O)[O-])c1ccc(O)cc1,-5,-1,2,0,-2,24381*
Cc1[nH]c(=O)[nH]c(=O)c1CSc1nnc([C@@H](NC(=O)OC(C)(C)C)C(C)C)o1,7,0,1,0,11,2482
CSc1nc(NC(C)(C)C)nc(Oc2ccc(=O)[nH]n2)n1,-1,1,4,-4,1,19465*
COc1ccc(C(CNC(=O)CNC(=O)c2cccc(F)c2)N2CCOCC2)cc1 (configuration not stated),1,0,3,-4,.,3427
O=C(CN1C(=O)/C(=C\C=C\c2ccccc2)SC1=S)Nc1ccc(F)cc1,18,34*,49,18,-4,2623
c1coc(CNc2c3c(nc4ncnn24)CCCC3)c1,26,2,6,6,12,4273
COc1ccc(N2C(=O)CC(SCCc3nc4ccccc4[nH]3)C2=O)cc1 (configuration not stated),4,4,-6,0,32,19552*
Cc1ccc(S(=O)c2snnc2C)cc1 (configuration not stated),0,-2,10,4,18,4020
O=C(CN1CCN(Cc2ccc(Cl)cc2)C1=O)NCCCN1CCOCC1,-3,0,2,3,32,5356
CC(=O)c1cccc(N(CC(=O)N2CCCCC2)S(C)(=O)=O)c1,0,?,7,-2,18,24555*
CCSc1ccc([C@@H]2[C@H]3C(=O)N(C)C(=O)[C@H]3[C@]3(C(=O)OC)CCCCN23)cc1OC,7,2,-7,0,.,3502
C(=N\n1cnnc1)/c1ccc2ncccc2c1,8,?,7,-4,25,20485*
O=C(NCC(=O)N1CCN(Cc2ccccc2)CC1)c1ccc(Cl)cc1,0,-4,-5,-4,57*,5020
S=c1[nH]nc(C2CCCCC2)n1/N=C/c1cccs1,-4,?,5,0,-13,23451*
N[C@@H](Cc1c[nH]c2ccccc12)c1nnc(SCc2ccc(F)cc2)o1,-4,?,7,-3,4,24676*
CC(=O)Nc1cc(-c2cccnc2)cn2c(-c3cccc(C(F)(F)F)c3)cnc12,-5,0,.,-5,.,3581
COC(=O)c1ccc(NC(=O)CN2CCC(NC(=O)c3ccccc3F)CC2)cc1,-9,-1,6,3,.,3489
Cc1c(N=Cc2c(O)n(C)c(=O)c3ccccc23)c(=O)n(-c2ccccc2)n1C,10,0,300*,1,10,7445
N#Cc1nc(COc2ccccc2Cl)oc1NCc1ccc(F)cc1,-8,-6,-19,-6,4,22901*
SMILES,BoNT-F LC inh,BoNT-A LC inh2,MazEF act,Anthrax LF inh2,VHR inh abs,Autofluor counter
COc1ccccc1N1CCN(Cc2ccc(Br)o2)CC1,1,2,3,-3,-13,22305*
COc1cccc(-c2nnc(SCC(=O)N(C(C)C)C(C)C)o2)c1,-5,?,-4,-3,7,24162*
O=C(Nc1cccc(O)c1)N1CCOCC1,3,0,0,-1,-18,2893
COc1ccccc1NC(=O)C(C)OC(=O)C(C)SCC(=O)Nc1ccc(C)cc1 (configuration not stated),.,.,-5,.,.,.
CC1=C(C(=O)N2CCC3(CC2)OCCO3)C2(CCC(C)CC2)OC1=O (configuration not stated),1,?,-7,-1,5,21647*
COc1ccc(C(=O)NCC(=O)N2CCCCC2)cc1OC,1,0,1,-1,-5,3383
C=Cn1cc[n+](CC(=O)c2ccc(Br)cc2)c1,4,-3,-2,-15,29,3577
CS(=O)(=O)NCc1ccc(C(=O)NCCOc2ccccc2)cc1,21,17,-2,-18,0,17640*
CCOc1ccc(N(CCC#N)S(=O)(=O)c2ccc(OC)cc2)cc1,5,7,-5,-11,20,20566*
O=C(Nc1ccc(Cl)cc1C(=O)Nc1ccc(Br)cn1)c1ccco1,-6,-2,-1,0,21,20162*
COc1ccc(NCC(=O)Nc2ccccc2C#N)cc1Cl,5,2,9,-8,31,21530*
COc1ccc(C(O)c2nc(-c3ccc(Cl)cc3)cs2)cc1 (configuration not stated),9,0,.,-6,.,3908
CSc1nnc(CCCCCNC(=O)OC(C)(C)C)o1,?,1,1,8,9,4067
CC1CN(C(=O)Nc2ccc3c(c2)OCO3)CC(C)O1 (configuration not stated),8,6,-6,2,4,20354*
CNC(=O)CSc1nnc(COc2ccc(Cl)cc2)n1CCOC,4,2,-10,1,38,22197*
Cc1ccc(-n2nc(C(=O)O)cc2-c2ccccc2)cc1,-7,-4,-1,-2,10,22097*
O=C(CN1C(=O)COc2ccccc21)NCCCN1CCCC1,-2,1,4,2,-4,4572
Cc1csc(=Nc2ccccc2)n1Cc1ccco1,3,0,-4,0,-2,2641
O=[N+]([O-])c1ccc(OCCCCN2CCc3ccccc3C2)cc1,-19,-3,1,-22,30,3960
CCOC(=O)Cc1c[nH]c2ccc([N+](=O)[O-])cc12,-3,0,-2,0,.,2850
COc1cccc2cc(C(=O)CC3(O)C(=O)N(Cc4ccccc4)c4ccccc43)c(=O)oc12 (configuration not stated),-1,0,6,-3,16,20419*
CCCCc1cc(=O)oc2c(CN(C)C)c(O)c(Cl)cc12,-3,0,-7,-2,10,23705*

# Screening results as filed in PubChem BioAssay.
